One assay addresses T1, ETV2 (Homo sapiens, UniProt O00321 1-342).
T1 sequence: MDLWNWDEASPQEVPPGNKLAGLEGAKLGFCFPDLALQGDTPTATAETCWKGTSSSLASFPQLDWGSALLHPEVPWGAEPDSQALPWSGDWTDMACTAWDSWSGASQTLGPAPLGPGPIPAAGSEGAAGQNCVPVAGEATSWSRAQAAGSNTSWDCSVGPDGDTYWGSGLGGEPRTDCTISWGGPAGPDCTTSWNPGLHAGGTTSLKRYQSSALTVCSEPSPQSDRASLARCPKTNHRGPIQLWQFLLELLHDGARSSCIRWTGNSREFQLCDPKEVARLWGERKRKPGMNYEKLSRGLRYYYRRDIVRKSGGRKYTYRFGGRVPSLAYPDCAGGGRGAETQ
As to the kind of experiment: DAPPL (digital affinity profiling via proximity ligation, sequencing); 10 mM Tris-HCl pH 7.5, 50 mM NaCl, 1 mM DTT, 4% glycerol, room temperature, 30 min; GST-TFs on glutathione beads, 16-mer random dsDNA library, 0.1% formaldehyde crosslink after washing; high values mean tight binding. As to conditions: protein: recombinant; tags: N-terminal GST; dsDNA, one strand shown. The procedure, abridged: (§1)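 After expression in yeast as GST fusions, human transcription factors were bound to glutathione beads, DNA-barcoded and mixed with a tag-only sample. The pools were incubated with 200 nmole of a 16-mer random double-stranded DNA library in Tris/NaCl/DTT/glycerol buffer (30 min, room temperature), washed and crosslinked with 0.1% formaldehyde. Proximity ligation with BsaI/T4 ligase ran for 1 h at 37 °C, before PCR amplification and sequencing on an Illumina NextSeq500. Binding signal is a hexamer's read frequency for a factor divided by its frequency for the tag-only sample.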
For CCGCCG, the binding signal was 1.11 fold enrichment (6-mer frequency, TF over GST control).
With CGTATC, the binding signal was 1.15 fold enrichment (6-mer frequency, TF over GST control).
Consider CACACT, for which the binding signal was 1.14 fold enrichment (6-mer frequency, TF over GST control).
Take TGGCAG: the binding signal is 1.29 fold enrichment (6-mer frequency, TF over GST control).
For GTCCTC, the binding signal is 1.4 fold enrichment (6-mer frequency, TF over GST control).
Regarding GACTAC, the binding signal was 1.22 fold enrichment (6-mer frequency, TF over GST control).
CCAACA: the binding signal is 1.02 fold enrichment (6-mer frequency, TF over GST control).
For GTACAA, the binding signal was 1.19 fold enrichment (6-mer frequency, TF over GST control).
Same read-out and setting: next, TGCACC: 1.13 fold enrichment (6-mer frequency, TF over GST control); CCCCCG: 1.03 fold enrichment (6-mer frequency, TF over GST control).
CGACAC: the binding signal was 1.15 fold enrichment (6-mer frequency, TF over GST control).
Turning to CTGTCC, the binding signal was 1.2 fold enrichment (6-mer frequency, TF over GST control).
For GCACCC, the binding signal was 1.28 fold enrichment (6-mer frequency, TF over GST control).
On to GACATC, for which the binding signal was 1.31 fold enrichment (6-mer frequency, TF over GST control).
For CACATA, the binding signal was 1.18 fold enrichment (6-mer frequency, TF over GST control).
As to CGTACC, the binding signal was 1.15 fold enrichment (6-mer frequency, TF over GST control).
Still for that read-out and setting: next, GCTTGG: 1.07 fold enrichment (6-mer frequency, TF over GST control); ACACAC: 1.33 fold enrichment (6-mer frequency, TF over GST control); TGCGAC: 1.33 fold enrichment (6-mer frequency, TF over GST control).
On to CCGTCA, for which the binding signal is 1.24 fold enrichment (6-mer frequency, TF over GST control).

Another assay has as its target T2, ELF3 (Homo sapiens, UniProt P78545 1-371).
T2 sequence: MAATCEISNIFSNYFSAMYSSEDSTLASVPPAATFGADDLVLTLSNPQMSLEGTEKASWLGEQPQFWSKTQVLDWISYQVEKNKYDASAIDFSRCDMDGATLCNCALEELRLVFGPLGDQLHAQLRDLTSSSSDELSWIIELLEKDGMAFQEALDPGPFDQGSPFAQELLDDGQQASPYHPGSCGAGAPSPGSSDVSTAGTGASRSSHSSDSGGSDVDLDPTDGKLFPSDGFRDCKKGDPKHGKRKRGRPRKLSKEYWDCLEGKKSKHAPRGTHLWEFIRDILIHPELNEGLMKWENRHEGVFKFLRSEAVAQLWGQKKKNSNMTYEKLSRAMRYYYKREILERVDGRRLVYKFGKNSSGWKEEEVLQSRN
The assay is described as above. As to conditions: protein: recombinant; tags: N-terminal GST; dsDNA, one strand shown. In short, it runs like this: as §1
For the sequence CACCCT, the binding signal is 1.08 fold enrichment (6-mer frequency, TF over GST control).
For TGCGGA, the binding signal is 1.74 fold enrichment (6-mer frequency, TF over GST control).
CTCACC: the binding signal was 1.33 fold enrichment (6-mer frequency, TF over GST control).
Still for that read-out and setting: next, GCCACT: 1.1 fold enrichment (6-mer frequency, TF over GST control).
Take TGTCAC: the binding signal is 1.2 fold enrichment (6-mer frequency, TF over GST control).
Still for that read-out and setting: next, GCTACA: 1.27 fold enrichment (6-mer frequency, TF over GST control); CCACAT: 1.17 fold enrichment (6-mer frequency, TF over GST control); CACAAC: 1.3 fold enrichment (6-mer frequency, TF over GST control).
As for GGCCTC, the binding signal was 1.05 fold enrichment (6-mer frequency, TF over GST control).
Still for that read-out and setting: next, GCTACC: 1.1 fold enrichment (6-mer frequency, TF over GST control).
As to ACAACC, the binding signal is 1.26 fold enrichment (6-mer frequency, TF over GST control).
Take CAACAT: the binding signal was 1.2 fold enrichment (6-mer frequency, TF over GST control).
Consider CAAACT, for which the binding signal was 1.06 fold enrichment (6-mer frequency, TF over GST control).
With TGCATG, the binding signal is 1.02 fold enrichment (6-mer frequency, TF over GST control).
On to GTCCTT, for which the binding signal was 1.16 fold enrichment (6-mer frequency, TF over GST control).
As to GGATGC, the binding signal was 1.13 fold enrichment (6-mer frequency, TF over GST control).
Consider AGCGAC, for which the binding signal is 1.01 fold enrichment (6-mer frequency, TF over GST control).
Regarding AACCGG, the binding signal is 1.36 fold enrichment (6-mer frequency, TF over GST control).
For the sequence ACCTGA, the binding signal is 1.14 fold enrichment (6-mer frequency, TF over GST control).
Take CCCGGC: the binding signal was 1.01 fold enrichment (6-mer frequency, TF over GST control).
On to CCGCCG, for which the binding signal was 1.23 fold enrichment (6-mer frequency, TF over GST control).
For the sequence CGTATC, the binding signal is 1.13 fold enrichment (6-mer frequency, TF over GST control).
With CACACT, the binding signal was 1.21 fold enrichment (6-mer frequency, TF over GST control).
Regarding TGGCAG, the binding signal was 1.02 fold enrichment (6-mer frequency, TF over GST control).
The same measure, in the same setting: the value for GTCCTC was 1.16 fold enrichment (6-mer frequency, TF over GST control); that for GACTAC was 1.2 fold enrichment (6-mer frequency, TF over GST control); that for CCAACA was 1.06 fold enrichment (6-mer frequency, TF over GST control).
Consider GTACAA, for which the binding signal is 1.08 fold enrichment (6-mer frequency, TF over GST control).
Regarding TGCACC, the binding signal was 1.21 fold enrichment (6-mer frequency, TF over GST control).
As to CCCCCG, the binding signal is 1.22 fold enrichment (6-mer frequency, TF over GST control).
Turning to CGACAC, the binding signal was 1.04 fold enrichment (6-mer frequency, TF over GST control).
In the case of CTGTCC, the binding signal was 1.17 fold enrichment (6-mer frequency, TF over GST control).
Regarding GCACCC, the binding signal is 1.25 fold enrichment (6-mer frequency, TF over GST control).
GACATC: the binding signal is 1.23 fold enrichment (6-mer frequency, TF over GST control).
Same read-out and setting: the value for CACATA was 1.11 fold enrichment (6-mer frequency, TF over GST control).
For the sequence CGTACC, the binding signal was 1.25 fold enrichment (6-mer frequency, TF over GST control).
Regarding GCTTGG, the binding signal is 1.14 fold enrichment (6-mer frequency, TF over GST control).
Same read-out and setting: the value for ACACAC was 1.23 fold enrichment (6-mer frequency, TF over GST control).
Take TGCGAC: the binding signal was 1.32 fold enrichment (6-mer frequency, TF over GST control).
As to CCGTCA, the binding signal is 1.35 fold enrichment (6-mer frequency, TF over GST control).

The record behind these values is PMC7862700, “An all-to-all approach to the identification of sequence-specific readers for epigenetic DNA modifications on cytosine”.
